In all, about 5,500 compounds went through this assay and about 2,000 (36%) were called active. Not shown: some 18% with an inconclusive outcome. Rule as the data show it: active = normalized growth mostly below about 0.91 (no sharp cut-off); inconclusive = no clear call, values can overlap the other calls; inactive = mostly above about 0.92. Some of the results follow.
Experiment: chemical genetic growth profiling, strain panel (AID 1159580);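 also: tested at 20 µM; growth read once vehicle control cultures reached saturation at 30 °C; 1 = growth at the plate median or of vehicle wells; lower values mean less growth of the strain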
Details: growth OD

Measured: normalized growth

Clc1ccc(COC(Cn2ccnc2)c2ccc(Cl)cc2Cl)cc1 (stereo unspecified)
active: S. cerevisiae deletion strains, locus YJR066W, strain TOR1, hits give low values 0.00125 | S. cerevisiae deletion strains, locus YJR075W, strain HOC1, hits give low values 0.0611 | S. cerevisiae deletion strains, locus YKL009W, strain mrt4, hits give low values 0.0921 | S. cerevisiae deletion strains, locus YKL068W, hits give low values 0.0732 | S. cerevisiae deletion strains, locus YKL085W, strain MDH1 (second series), hits give low values 0.0674 | S. cerevisiae deletion strains, locus YKL085W, strain MDH1, hits give low values 0.0674 | S. cerevisiae deletion strains, locus YKL160W, strain elf1, hits give low values 0.0682 | S. cerevisiae deletion strains, locus YKL190W, strain CNB1, hits give low values 0.0459 | S. cerevisiae deletion strains, locus YKR001C, strain vps1, hits give low values 0.0628 | S. cerevisiae deletion strains, locus YKR026C, strain gcn3, hits give low values 0.0617 | S. cerevisiae deletion strains, locus YKR091W, strain srl3, hits give low values 0.0578 | S. cerevisiae deletion strains, locus YLL001W, strain dnm1, hits give low values 0.0616 | S. cerevisiae deletion strains, locus YLL026W, hits give low values 0.0557 | S. cerevisiae deletion strains, locus YLL041C, strain sdh2, hits give low values 0.0556 | S. cerevisiae deletion strains, locus YLR027C, strain aat2, hits give low values 0.0535 | S. cerevisiae deletion strains, locus YLR039C, strain RIC1, hits give low values 0.0808 | S. cerevisiae deletion strains, locus YLR058C, strain SHM2, hits give low values 0.0475 | S. cerevisiae deletion strains, locus YLR102C, strain apc9, hits give low values 0.0627 | S. cerevisiae deletion strains, locus YLR113W, strain HOG1, hits give low values 0.128 | S. cerevisiae deletion strains, locus YLR221C, strain rsa3, hits give low values 0.0566 | S. cerevisiae deletion strains, locus YLR258W, strain gsy2, hits give low values 0.0569 | S. cerevisiae deletion strains, locus YLR262C, strain YPT6 (second series), hits give low values 0.0789 | S. cerevisiae deletion strains, locus YLR262C, strain YPT6, hits give low values 0.112 | S. cerevisiae deletion strains, locus YLR268W, strain sec22, hits give low values 0.0635 | S. cerevisiae deletion strains, locus YLR320W, strain mms22, hits give low values 0.139 | S. cerevisiae deletion strains, locus YLR330W, strain CHS5, hits give low values 0.0517 | S. cerevisiae deletion strains, locus YLR342W, strain FKS1 (second series), hits give low values 0.0624 | S. cerevisiae deletion strains, locus YLR342W, strain FKS1, hits give low values 0.0696 | S. cerevisiae deletion strains, locus YLR357W, strain rsc2, hits give low values 0.121 | S. cerevisiae deletion strains, locus YLR370C, strain arc18, hits give low values 0.0609 | S. cerevisiae deletion strains, locus YLR371W, strain rom2, hits give low values 0.0612 | S. cerevisiae deletion strains, locus YLR384C, strain iki3, hits give low values 0.0595 | S. cerevisiae deletion strains, locus YLR418C, strain cdc73, hits give low values 0.089 | S. cerevisiae deletion strains, locus YML016C, strain PPZ1, hits give low values 0.046 | S. cerevisiae deletion strains, locus YML032C, strain rad52, hits give low values 0.0629 | S. cerevisiae deletion strains, locus YML120C, strain ndi1, hits give low values 0.0559 | S. cerevisiae deletion strains, locus YML124C, strain tub3, hits give low values 0.06 | S. cerevisiae deletion strains, locus YMR058W, strain fet3, hits give low values 0.0614 | S. cerevisiae deletion strains, locus YMR078C, strain ctf18, hits give low values 0.0711 | S. cerevisiae deletion strains, locus YMR125W, strain sto1, hits give low values 0.0771 | S. cerevisiae deletion strains, locus YMR129W, hits give low values 0.0559 | S. cerevisiae deletion strains, locus YMR205C, strain PFK2, hits give low values 0.0917 | S. cerevisiae deletion strains, locus YMR223W, strain ubp8, hits give low values 0.0593 | S. cerevisiae deletion strains, locus YMR231W, strain pep5, hits give low values 0.125 | S. cerevisiae deletion strains, locus YMR263W, strain SAP30, hits give low values 0.055 | S. cerevisiae deletion strains, locus YMR307W, strain GAS1, hits give low values 0.123 | S. cerevisiae deletion strains, locus YNL067W, strain RPL9B, hits give low values 0.0483 | S. cerevisiae deletion strains, locus YNL071W, strain lat1, hits give low values 0.0586 | S. cerevisiae deletion strains, locus YNL128W, strain TEP1, hits give low values 0.0622 | S. cerevisiae deletion strains, locus YNL153C, strain GIM3, hits give low values 0.0497 | S. cerevisiae deletion strains, locus YNL183C, strain NPR1, hits give low values -0.00516 | S. cerevisiae deletion strains, locus YNL209W, strain ssb2, hits give low values 0.0633 | S. cerevisiae deletion strains, locus YNL233W, strain BNI4, hits give low values 0.0542 | S. cerevisiae deletion strains, locus YNL248C, strain rpa49, hits give low values 0.0786 | S. cerevisiae deletion strains, locus YNL250W, strain rad50, hits give low values 0.0799 | S. cerevisiae deletion strains, locus YNL271C, strain bni1, hits give low values 0.0793 | S. cerevisiae deletion strains, locus YNL298W, strain CLA4, hits give low values 0.0698 | S. cerevisiae deletion strains, locus YNL307C, strain MCK1, hits give low values 0.0676 | S. cerevisiae deletion strains, locus YNL322C, strain KRE1 (second series), hits give low values 0.067 | S. cerevisiae deletion strains, locus YNR049C, strain mso1, hits give low values 0.0571 | S. cerevisiae deletion strains, locus YNR052C, strain pop2, hits give low values 0.0609 | S. cerevisiae deletion strains, locus YOL006C, strain TOP1, hits give low values 0.104 | S. cerevisiae deletion strains, locus YOL012C, strain htz1 0.142 | S. cerevisiae deletion strains, locus YOL147C, strain pex11, hits give low values 0.0571 | S. cerevisiae deletion strains, locus YOR001W, strain rrp6, hits give low values 0.0678 | S. cerevisiae deletion strains, locus YOR061W, strain CKA2, hits give low values 0.0453 | S. cerevisiae deletion strains, locus YOR069W, strain VPS5, hits give low values 0.0468 | S. cerevisiae deletion strains, locus YOR070C, strain gyp1, hits give low values 0.0583 | S. cerevisiae deletion strains, locus YOR080W, strain dia2, hits give low values 0.0655 | S. cerevisiae deletion strains, locus YOR083W, strain WHI5, hits give low values 0.0646 | S. cerevisiae deletion strains, locus YOR106W, strain vam3, hits give low values 0.0717 | S. cerevisiae deletion strains, locus YOR136W, strain idh2, hits give low values 0.0693 | S. cerevisiae deletion strains, locus YOR144C, strain elg1, hits give low values 0.0562 | S. cerevisiae deletion strains, locus YOR184W, strain ser1, hits give low values 0.0649 | S. cerevisiae deletion strains, locus YOR231W, strain MKK1, hits give low values 0.119 | S. cerevisiae deletion strains, locus YOR265W, strain rbl2, hits give low values 0.0574 | S. cerevisiae deletion strains, locus YOR270C, strain vph1, hits give low values 0.104 | S. cerevisiae deletion strains, locus YOR290C, strain snf2, hits give low values 0.0649 | S. cerevisiae deletion strains, locus YOR316C, strain cot1, hits give low values 0.0595 | S. cerevisiae deletion strains, locus YPL051W, strain arl3, hits give low values 0.0626 | S. cerevisiae deletion strains, locus YPL078C, strain atp4, hits give low values 0.0787 | S. cerevisiae deletion strains, locus YPL106C, strain sse1, hits give low values 0.0958 | S. cerevisiae deletion strains, locus YPL240C, strain hsp82, hits give low values 0.0557 | S. cerevisiae deletion strains, locus YPL241C, strain CIN2, hits give low values 0.0472 | S. cerevisiae deletion strains, locus YPL256C, strain CLN2, hits give low values 0.127 | S. cerevisiae deletion strains, locus YPR119W, strain clb2, hits give low values 0.062 | S. cerevisiae deletion strains, locus YPR141C, strain kar3, hits give low values 0.0789 | S. cerevisiae deletion strains, locus YPR163C, strain tif3, hits give low values 0.0707 | S. cerevisiae deletion strains, locus YPR167C, strain met16, hits give low values 0.0615 | S. cerevisiae deletion strains, strain wtn01, hits give low values 0.0584 | S. cerevisiae strains, strain wild type, hits give low values 0.0556

Reference: PubChem BioAssay AID1159580 (chemical genetic matrix, 2015)
